According to the supplement of paper PMC10338343:
± gives the standard deviation.

How the values were obtained:
[1] = system: MILI (PIWIL2) piRISC loaded with L1MC piRNA (26 nt); experiment: pre-steady-state target cleavage rate (min^-1); guide: L1MC piRNA 5'p-UAACUAAAUACUAUGCAAGCUGUAGG; higher = faster piRNA-guided slicing of the target
In short: (§1)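 Cleave-'n-Seq: 1 nM active affinity-purified piRISC with one synthetic guide and 0.1 nM transcribed, DNA-blocked target RNA library were mixed, with or without 500 nM GTSF1 partner protein, in HEPES–potassium acetate buffer at 33 °C for 0–8 or 0–960 min. Uncleaved targets were sequenced and normalised to depth and to weakly complementary targets, three trials were pooled, and k3 was capped at 0.0001 min^-1. The pre-steady-state cleavage rate was fitted […].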

[2] = system: EfPiwi piRISC loaded with L1MC piRNA (26 nt); experiment: pre-steady-state target cleavage rate (min^-1); auxiliary factor: 500 nM Ephydatia muelleri Gtsf1; guide: L1MC piRNA 5'p-UAACUAAAUACUAUGCAAGCUGUAGG; MIWI and MILI are mouse PIWI proteins and EfPiwi is from a freshwater sponge; tags in brackets are library labels; higher = faster piRNA-guided slicing of the target
In short: as §1

[3] = auxiliary factor: 500 nM mouse GTSF1
[4] = auxiliary factor: none (no GTSF1)

Sequence | pre-steady-state target cleavage rate [1, 3] | pre-steady-state target cleavage rate [1, 4] | pre-steady-state target cleavage rate [2]
UCCUCGUUCAGCUUGCAUAGUAUUUAGUUA | 0.262 ± 0.015 | 0.00616 ± 0.0018 | 0.104 ± 0.021
UCCUCCUAGUCCUUGCAUAGUAUUUAGUUA | 0.235 ± 0.018 | 0.00692 ± 0.0015 | 0.0173 ± 0.0063
UCCUGGAUCAGCUUGCUUAGUAUUAAGUUA | 0.129 ± 0.016 | 0.00516 ± 0.0021 | 0.00376 ± 0.0025
UCCUGGUACAGCUAGCAUAGUAUUAAGUUA | 0.198 ± 0.032 | 0.00537 ± 0.0026 | 0.00476 ± 0.0024
UCCUGGAUGAGCUUGACAUAGUAUUUAGUUA | 0.0929 ± 0.01 | 0.00352 ± 0.0026 | 0.00729 ± 0.0021
UCCUGGAUGACCUUGCAAAGUAUUUAGUUA | 0.0397 ± 0.011 | 0.00372 ± 0.0031 | 0.00391 ± 0.0037
UCCUCCUACAGCUUGCAUAGUAUUUAAUUA | 0.11 ± 0.019 | 0.00326 ± 0.0027 | 0.00331 ± 0.003
UCCUGGUUCAGCUUGGAUAGUAUUUAGUUA | 0.191 ± 0.022 | 0.013 ± 0.0035 | 0.00792 ± 0.0035
UCCUGGAACAGCUUGCAUAGUAUAUUAGUUA | 0.247 ± 0.019 | 0.00778 ± 0.0024 | 0.0104 ± 0.0043
UCCUGGUACAGCUAGCAAAGUAUUUAGUUA | 0.102 ± 0.013 | 0.0127 ± 0.0033 | 0.00688 ± 0.0029
UCCUGGAACAGCUUGCAGAGUAUUUAGUUA | 0.193 ± 0.019 | 0.00795 ± 0.0019 | 0.012 ± 0.003
UCCUCCUACUGCUUGCAUAGUAUUAAGUUA | 0.15 ± 0.018 | 0.00292 ± 0.0026 | 0.00682 ± 0.0034
UCCUGGAUCAGCUUGCAUAGUAAUUAGUUA | 0.233 ± 0.013 | 0.0101 ± 0.0024 | 0.0264 ± 0.0082
UCCUGCUACAGCUUGCAUAGUGAUUUAGUUA | 0.0204 ± 0.0094 | 0.00369 ± 0.0028 | 0.00289 ± 0.0028
UCCUGGAUCAGCUUGCUUACUAUUUAGUUA | 0.0672 ± 0.0086 | 0.00436 ± 0.0022 | 0.0032 ± 0.0024
UCCUCCUUCAGCUUGCAUACUAUUUAGUUA | 0.0786 ± 0.013 | 0.00296 ± 0.0027 | 0.00784 ± 0.0025
UCCUGGAACAGCUUGCUUAGUAUUUUGUUA | 0.167 ± 0.025 | 0.00339 ± 0.0024 | 0.00494 ± 0.0028
UCCUGGAUGUGGUUGCAUAGUAUUUAGUAA | 0.0925 ± 0.021 | 0.0105 ± 0.0041 | 0.11 ± 0.056
